Laboratory results published in the OligoGym collection.

Biological target: C6orf203
Assay: pooled miR-30 sensor sort-seq; sequence = guide strand
Conditions: shRNA
Note: reference of the scale not given here.

| Sequence | sensor-assay potency score (higher = more potent) |
| --- | --- |
| TAGAAAAATACAAGTATCGATT | -1.01 |
| TAGTAGATTTTGTAGACCTTAT | -0.878 |
| TTATAGTTTTTGACTACAGTAG | -0.647 |
| TATTACTTTTGAGTCTTACGGA | -0.0954 |
| TTAGTAGATTTTGTAGACCTTA | -0.225 |

Biological target: C6orf223
Assay: as above
Conditions: shRNA

| Sequence | sensor-assay potency score (higher = more potent) |
| --- | --- |
| TTCTTCTGGATGCTCTGACCAT | -0.868 |
| TAGAGGAGAGCTCTGAGCCTGG | -0.55 |
| TAATTAGAGCGCATTAGCCGTG | -0.678 |
| TCTTCTGGATGCTCTGACCATC | -1.03 |
| AATTAGAGCGCATTAGCCGTGC | -0.806 |
| TTTCTTCTCGCGCTCGGGGTGT | -0.841 |
| TAATTTCTTCTCGCGCTCGGGG | -0.685 |
| TTTGAGGACAGCTGAAGTCTTG | -0.66 |
| AAACACTCTGTCTTCCTGCTTT | 0.482 |
| AAGTCTTGCCACTTCTTCTGGA | -0.0269 |
| TTGAGGACAGCTGAAGTCTTGC | -0.761 |
| TTGGCTGAGTCAGACTCTCGGA | -0.102 |

Biological target: C6orf48
Assay: as above
Conditions: shRNA

| Sequence | sensor-assay potency score (higher = more potent) |
| --- | --- |
| ATATTGTGTCAGCAAATTCCAT | -1.29 |
| TGTCAGCAAATTCCATAGCAAG | -1.37 |
| TCAAGTTGCAGGAATCACTGTC | 0.907 |
| TATTGTGTCAGCAAATTCCATA | -0.54 |
| AAGTTCTTAGGATATGCCCAGC | -0.846 |
| TTAGGATATGCCCAGCACCAGG | -1.71 |
| ATAGCAAGGAAGGAGAACAGGC | -1.07 |
| TTCCATAGCAAGGAAGGAGAAC | -0.82 |
| TCACACAGGATAATACAGGAAA | -0.815 |
| TGACAGCTGCTCACACAGGATA | -1.51 |
| TAAGTTCTTAGGATATGCCCAG | -0.415 |
| AGTTGCAGGAATCACTGTCTAA | -1.7 |

Biological target: C6orf58
Assay: as above
Conditions: shRNA

| Sequence | sensor-assay potency score (higher = more potent) |
| --- | --- |
| TTGGATCAGCTAATCTGCCTGT | 0.319 |
| TTCTGTACAAAGATAACCTATA | -1.09 |
| TATTCTGTTCATTATCTGGTGC | -0.148 |
| TTACTGATTGTCAAGTTCGAGT | -0.967 |
| TTTCTGTACAAAGATAACCTAT | -0.334 |
| TAGATTTATCCACATTGTCAAG | -1.66 |
| TATGATTTTATACATCCCCATT | -1.55 |
| TTATATGATCTAATCAAGGTTG | -0.152 |
| TTACACCAGAATCAACCGCAGC | -1.25 |
| TAGAATAATAATCATATCTGTC | -0.538 |
| TAATTCATTAATCATTTCCTGA | -0.771 |
